SKKanGAS inh: SKKanGAS growth inhibition | actives 1.3% (n = 300,000) | S. pyogenes SKKanGAS, kanamycin growth, BacTiter-Glo, 6 h | inhibition, % at 7.5 µM | AID 1662;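 active = mean replicate score, as percent of positive control median, at least 50; inconclusive = mean below 50 but one replicate at or above 50; inactive = mean and every replicate below 50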;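 also: strain carries kanamycin resistance gene driven by streptokinase promoter and grows in 40 µg/ml kanamycin; loss of luminescence reflects streptokinase promoter inhibition or plain growth inhibition; 0% = median of DMSO wells and 100% = positive control at its reference dose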
Exocytosis inh: lytic granule exocytosis inhibition. TALL-104 LAMP-1 surface exposure, flow cytometry; cells stimulated with thapsigargin and PMA. inhibition, % at 10 µM. actives 0.66% (n = 360,000). AID 651702;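 active = inhibition above about 55%, limit read from the data; inconclusive = no clear call, values can overlap the other calls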
PP1 inh: blocks human PP1-alpha phosphatase, a PP5 counter-screen | inhibition, % at 6.7 µM | purified PP1alpha, OMFP fluorescence | actives 0.9% (n = 320,000);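 active = inhibition above the mean inhibition of all tested compounds plus 3 SD, computed separately for each screening campaign, cut at about 15% in these data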
IDE cell activ: activators of human insulin-degrading enzyme in cells. AID 493087. actives 0.073% (n = 340,000). activation, % at 5.96 µM. HEK cells, FAbeta-B cleavage, fluorescence polarization; 0% vehicle, 100% cell-free pure enzyme wells. P14735;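 active = activation above the mean of all tested compounds plus 3 SD, set per screening campaign, cut at about 17% in these data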
PP5 inh: blocks human protein phosphatase 5 activity. P53041. purified PP5c, OMFP substrate fluorescence. inhibition, % at 6.7 µM. actives 0.18% (n = 320,000). AID 1987;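 active = inhibition above the campaign's mean inhibition across all tested compounds plus 3 SD, cut at about 9.5% in these data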;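 also: 0% = DMSO only and 100% = 100 µM cantharidin control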
Target sequence (P53041 whole entry, looked up): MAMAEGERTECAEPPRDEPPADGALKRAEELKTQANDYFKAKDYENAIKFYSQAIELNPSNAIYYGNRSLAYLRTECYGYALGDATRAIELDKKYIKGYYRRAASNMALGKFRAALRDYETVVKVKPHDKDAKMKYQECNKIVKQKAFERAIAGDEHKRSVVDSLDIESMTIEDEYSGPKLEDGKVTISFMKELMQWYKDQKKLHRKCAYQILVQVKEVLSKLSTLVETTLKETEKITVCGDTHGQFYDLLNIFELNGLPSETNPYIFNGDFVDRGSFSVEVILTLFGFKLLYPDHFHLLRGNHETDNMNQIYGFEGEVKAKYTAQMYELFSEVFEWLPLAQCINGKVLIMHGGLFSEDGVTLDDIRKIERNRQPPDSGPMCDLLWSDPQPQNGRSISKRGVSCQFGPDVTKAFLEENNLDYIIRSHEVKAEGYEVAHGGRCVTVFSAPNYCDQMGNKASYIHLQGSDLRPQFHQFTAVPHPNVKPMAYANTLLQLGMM
IDE inh: inhibits human insulin-degrading enzyme in HEK cells | actives 0.41% (n = 320,000) | FAbetaB cleavage, fluorescence polarization | inhibition, % at 5.59 µM | P14735;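 active = percent inhibition above the average of all tested compounds plus 3 SD, set per screening campaign, cut at about 16% in these data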;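 also: IDE supplied by intact live HEK cells; FP after avidin binding of uncleaved biotin substrate so inhibition keeps polarization high; 0% = DMSO wells and 100% = 60 µM reference IDE inhibitor Ii1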
PP1 confirm: confirmation of human PP1 phosphatase inhibitors; shares compounds with PP1 inh; purified PP1alpha, OMFP substrate fluorescence; inhibition, % at 6.7 µM; actives 52% (n = 1,900); AID 2358;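 active = mean PP1 inhibition above a set limit taken from the earlier primary screen, cut at about 15% in these data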
PP5 counter: PP5 phosphatase inhibition, counter-screen for PP1 inhibitors; inhibition, % at 6.7 µM; shares compounds with PP1 inh; purified PP5c, OMFP fluorescence; actives 4% (n = 1,900);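 active = mean PP5 inhibition over triplicate wells above about 9.5% taken from the earlier PP1 screen, limit read from the data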
* hit, by the source's call; u = inconclusive; x = no result given. The list is not random: actives were taken first. Their share in the collection is about 2.8%.

SMILES	SKKanGAS inh	Exocytosis inh	PP1 inh	IDE cell activ	PP5 inh	IDE inh	PP1 confirm	PP5 counter
Cc1cccc(OCc2nn[nH]n2)c1C	-1.9	-0.5	-4.6	4.3	-2.3	-1.3	x	x
Cc1cccc(NC(=O)C(=O)NNC(=O)c2ccc(C(C)(C)C)cc2)c1	85.1*	-21.2	21.3*	-3.8	-2.5	12.1	9.8	-1.4
O=C(CSc1nc2c([nH]c3ccccc32)c(=O)n1-c1cccc(Cl)c1)N1CCOCC1	9.8	-0.8	21.5*	-1.7	-2.1	0.7	24.8*	-2.0
CCOc1ccc(-c2nnc(NC(=O)COc3ccccc3F)o2)cc1	x	-2.2	x	x	x	x	x	x
O=C(Cn1c(=O)n(Cc2ccco2)c(=O)c2c3c(sc21)CCCCC3)c1ccccc1	-20.7	-0.5	25.0*	3.6	2.9	1.9	15.7*	-1.2
CC1Nc2ncnc(N3CCc4ccccc4C3)c2N(Cc2ccc(Cl)cc2)C1=O (stereo not given)	11.4	-2.4	13.6	-0.2	0.9	2.3	x	x
CC(=O)Nc1ccc(NC(=O)COC(=O)c2ccccc2SCC(=O)N2CCCC2)cc1	-5.3	4.3	57.9*	-3.2	-0.8	6.4	-0.9	-6.4
Brc1ccc(N/N=C(/N=Nc2nn[nH]n2)c2ccccc2)cc1	35.1	1.5	19.2*	0.8	6.1	-5.8	24.2*	6.7
COc1ccc(O)c(C=Nc2cc(NC(C)=O)c(Cl)cc2Cl)c1	4.0	-2.5	-1.6	6.3	-0.9	-0.7	x	x
Cc1cccc(N2C(=O)C(O)=C(C(=O)c3cccs3)C2c2cccc(Oc3ccccc3)c2)n1 (stereo not given)	65.5*	-7.9	25.3*	-4.0	-0.1	-1.0	25.4*	-2.1
CCN(Cc1ccccc1)c1ccc(/C=N/N=C(N)N)cc1	0.5	4.9	18.2*	5.7	2.3	1.0	3.0	-0.5
CCCC(=O)NC(c1ccc2c(c1)OCO2)c1cc(Cl)c2cccnc2c1O (stereo not given)	62.3*	9.5	19.9*	-4.8	3.4	7.3	24.1*	-5.6
COc1ccccc1N1Cc2ccccc2C1	6.1	-1.2	18.0*	2.7	2.7	5.0	24.2*	1.9
C#CCOCCOCCOCCNc1nc(N2CCN(C(=O)CCCCCCCCCCNC(=O)[C@@H](CCSC)n3cc(CCO)nn3)CC2)nc(N2CCN(C(=O)CCCCCCCCCCNC(=O)[C@H]([C@@H](C)CC)n3cc(CCCCCN)nn3)CC2)n1	x	x	60.1*	x	4.1	-7.5	52.7*	2.6
CC(=O)N1c2ccc(S(=O)(=O)N3CCCC3)cc2CC1C(=O)NCc1ccccc1F (stereo not given)	-10.9	2.5	-5.5	2.6	0.4	3.1	x	x
CCn1cc(C(=O)O)c(=O)c2cc(F)c(N3CCN(C(=S)Nc4ccccc4OC)CC3)cc21	-2.5	0.9	24.6*	-2.2	2.0	7.3	14.8	-4.0
Cc1ccc(S(=O)(=O)N2CCN(Cc3cccc(F)c3)CC2)cc1	-12.6	-0.9	-3.1	-3.7	4.3	2.2	x	x
Cc1cc(C2=NNC(=NC3CCCCC3)SC2)c(C)n1-c1c(C)n(C)n(-c2ccccc2)c1=O	9.0	-0.5	18.6*	-0.6	1.7	4.1	-0.4	-2.8
COc1ccc(-c2cc(-c3ccc(Cl)cc3)c(C#N)c(SCC(=O)O)n2)cc1	49.3	7.3	48.3*	5.0	1.7	6.1	27.5*	0.1
CCC(Sc1nc2ccsc2c(=O)n1Cc1ccc(C(=O)O)cc1)C(=O)Nc1cc(Cl)ccc1C (stereo not given)	x	4.1	x	x	x	x	x	x
COc1cc(/C=N/NC(=O)c2ccccc2O)ccc1OCC(=O)Nc1ccccc1	5.6	3.3	18.3*	3.2	3.3	-3.1	15.6*	-8.3
COc1ccccc1/C=C/C=c1\sc2nc(=O)c(Cc3ccccc3)nn2c1=O	7.0	3.0	7.4	8.0	0.9	0.2	x	x
Cc1cccc(Nc2nc(NCc3ccco3)c3ccccc3n2)c1	18.9	21.9	25.1*	-1.4	10.3*	-3.2	13.6	4.0
CCOc1cc(/C=N/Nc2cc(C)nc(-n3nc(C)cc3C)n2)ccc1O	66.0*	4.2	22.5*	22.1*	2.0	0.5	22.1*	2.6
O=C(O)c1cc(-c2ccccc2)n(-c2ccc(Cl)cc2Cl)n1	-0.8	-2.2	38.0*	0.5	1.5	1.3	35.7*	-2.5
SMILES	SKKanGAS inh	Exocytosis inh	PP1 inh	IDE cell activ	PP5 inh	IDE inh	PP1 confirm	PP5 counter
CCOC(=O)N1CCN(C(=O)CNS(=O)(=O)c2c(C)cc(C)cc2C)CC1	-0.4	-1.9	2.0	-3.7	-2.4	-1.3	x	x
Cc1nn(-c2ccccc2)c2sc(C(=O)NNC(=O)COc3ccccc3)cc12	30.0	0.6	23.2*	-2.7	0.6	-0.4	22.3*	0.2
Cc1cc(NC(=O)C(C)Oc2ccccc2)no1 (stereo not given)	-3.9	-0.6	0.4	6.1	-9.3	8.9	x	x
Clc1ccc(OCCOCCNCc2ccccc2)cc1Cl	1.4	51.5	2.0	-3.5	0.2	-2.6	x	x
CC(C)c1ccc(CN2CCC(Oc3ccc(C(=O)N4CCCC4)cc3)CC2)cc1	0.2	0.1	-0.7	-0.6	3.0	0.0	x	x
Cc1ccccc1NC(=O)CN1C(=O)N/C(=C\c2ccccc2OCc2ccc(C(=O)O)cc2)C1=O	19.9	-1.9	18.1*	3.8	2.9	3.2	16.3*	-6.8
COCCNC(=O)C1(C)CCCN(C(=O)COc2ccccc2)C1 (stereo not given)	x	0.3	x	x	x	x	x	x
O=C(CSc1nccn(-c2ccc(F)c(F)c2)c1=O)NC1CCCC1	-0.2	23.1	x	-4.4	x	x	x	x
Nc1ccn([C@@H]2O[C@H](CNCc3ccc(Oc4cc(-n5cccn5)ncn4)cc3)[C@@H](O)[C@H]2O)c(=O)n1	x	1.1	x	x	x	x	x	x
CC(=O)Nc1ccc(NC(=O)c2cccc(-c3cc4ccccc4oc3=O)c2)cc1	-3.9	1.8	0.0	0.3	0.7	0.1	x	x
COc1ccc(N=C2S/C(=C\c3ccc(OC(C)C(=O)O)c(OC)c3)C(=O)N2CCc2c[nH]c3ccccc23)cc1 (stereo not given)	u	1.5	x	2.2	x	x	x	x
Oc1ccc(/C=N/Nc2ncc(Br)cn2)c(O)c1	-6.8	-2.3	-1.3	2.3	-0.3	-2.3	x	x
CC(=O)OCCn1c(C)[n+](CCOC(C)=O)c2cc(Cl)c(Cl)cc21	-3.7	4.1	-3.0	-1.7	-1.7	0.1	x	x
CC(=O)Nc1nnc(-c2ccc3c(c2)CCCC3)o1	7.2	1.9	-0.8	-0.3	0.5	0.8	x	x
COc1ccccc1-c1nnc(NC(=O)c2ccc(S(=O)(=O)N(C)Cc3ccccc3)cc2)o1	x	x	21.0*	x	3.1	1.9	30.8*	-0.9
O=C(CN1CCN(C(=O)CNC(=O)c2ccc3c(c2)OCO3)CC1)Nc1cccc(F)c1	x	0.2	3.2	4.8	-0.3	-2.9	x	x

Screening data deposited in PubChem by several laboratories.
